Some test systems named below: DU-145 prostate; K-562 leukemia; MALME-3M melanoma; MDA-MB-231 breast; SF-268 CNS; SF-295 CNS; SF-539 CNS; UACC-257 melanoma; M14 melanoma; RXF 393 renal.
What all share (assay): NCI-60 one-dose screen, 48 h (100 = growth as untreated, 0 = no growth, -100 = all killed)
Common to all, as to settings: 10 µM

Each structure is given as a SMILES string. This is part of a sample that, as a whole, favours compounds with a hit. Of some 83,000 tested, about 20% had one in any assay.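 Note: values are percent growth. 100 is the growth of untreated cells, values between 100 and 0 indicate rising inhibition; between -100 and 0 indicates cell death.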 A number with no mark means an inactive call. Calls of active or inactive are those of the source. Rule for the calls: active = growth percent below 10; inactive = the rest.

`COc1cccc(-c2ccnc(/N=C(\N)Nc3ccc(S(=O)(=O)Nc4nc(C)cc(C)n4)cc3)n2)c1`: the growth with DU-145 prostate was 111%; with K-562 leukemia, 92%; in the experiment with MALME-3M melanoma it was 98%; in the experiment with MDA-MB-231 breast it was 95.9%; with SF-268 CNS, 104%; in the experiment with SF-295 CNS it was 93.7%. For the same compound, the growth in the experiment on SF-539 CNS was 95.2%; in the experiment on UACC-257 melanoma it was 111%; with M14 melanoma, 114%.

Take `CC(C)c1ccc(C(=O)Nc2sc3c(c2C(N)=O)CCC(=O)C3=O)cc1`: the growth with DU-145 prostate was 103%; in the experiment with K-562 leukemia, 77.4%; in the experiment with MALME-3M melanoma, 103%; with MDA-MB-231 breast, 93.3%; with SF-268 CNS, 103%; with SF-295 CNS it was 104%. Further, the growth with SF-539 CNS was 93.9%; with UACC-257 melanoma it was 93.8%; with M14 melanoma, 96.3%.

In the case of `COc1ccc(Nc2nc(N)n(Cc3cccc(Br)c3)n2)cc1`, the growth in the experiment on DU-145 prostate is 22.6%; with K-562 leukemia, 7.86% (active); in the experiment on MALME-3M melanoma it was -25% (active); in the experiment on MDA-MB-231 breast, -5.79% (active); in the experiment on SF-268 CNS, 16%; in the experiment with SF-295 CNS, 4.42% (active). Also, the results for the growth with SF-539 CNS, in the experiment with UACC-257 melanoma and in the experiment with M14 melanoma were -3.08% (active), 6.73% (active) and 0.65% (active), respectively.

Turning to `CC(=O)NS(=O)(=O)c1ccc(NC(=O)CSC2=NC(c3ccccc3)C(C(C)=O)=C(C)N2)cc1` (stereo unspecified), the growth in the experiment with DU-145 prostate was 120%; with K-562 leukemia, 104%; with MALME-3M melanoma, 103%; in the experiment on MDA-MB-231 breast, 110%; with SF-268 CNS, 107%; in the experiment on SF-295 CNS, 101%. The growth in the experiment with SF-539 CNS is 107%; in the experiment on UACC-257 melanoma it was 106%; with M14 melanoma, 107%.

Take `O=C(NCCCCCCCCCC[P+](c1ccccc1)(c1ccccc1)c1ccccc1)c1ccc(-n2nc(-c3ccccc3O)nc2-c2ccccc2O)cc1`: the growth is -45.8% (active) in the experiment on DU-145 prostate; 6.35% (active) with K-562 leukemia; -94% (active) with MALME-3M melanoma; -73.6% (active) in the experiment on MDA-MB-231 breast; -28.8% (active) with SF-268 CNS; -90.4% (active) with SF-295 CNS. Further, the growth is -95.9% (active) in the experiment with SF-539 CNS, -71.5% (active) with UACC-257 melanoma and -84.9% (active) in the experiment on M14 melanoma.

Regarding `Brc1ccc(N/N=C/c2c[nH]c3ccccc23)nc1`, the growth with DU-145 prostate is 37.7%; with K-562 leukemia, 11.7%; in the experiment with MALME-3M melanoma, 64.1%; in the experiment on MDA-MB-231 breast it was -26% (active); with SF-268 CNS, 21.4%; in the experiment on SF-295 CNS, 25.3%. The growth in the experiment with SF-539 CNS is 21%; in the experiment with UACC-257 melanoma, 70.8%; in the experiment on M14 melanoma, 14.3%.

Regarding `CN1C/C(=C\c2ccc(O)cc2O)c2[o+]c3cc(O)ccc3cc2C1`, the growth was 78.7% with DU-145 prostate; 34.9% in the experiment with K-562 leukemia; 26.5% with MALME-3M melanoma; 14.2% in the experiment with MDA-MB-231 breast; 70% in the experiment with SF-268 CNS; 92.5% with SF-295 CNS. For the same compound, the growth in the experiment on SF-539 CNS is -8.51% (active); with UACC-257 melanoma it was 58.5%; with M14 melanoma, 55.2%.

Consider `CN1CCN(Cc2ccc(NC(=O)c3cncc(C#Cc4cnc5ccc(N[C@@H]6CCOC6)nn45)c3)cc2C(F)(F)F)CC1`, for which the growth was -100% (active) with DU-145 prostate; -0.568% (active) with K-562 leukemia; -99.1% (active) in the experiment with MALME-3M melanoma; -94.7% (active) in the experiment with MDA-MB-231 breast; -80.7% (active) in the experiment on SF-268 CNS; -98.6% (active) in the experiment on SF-295 CNS. Besides, the results for the growth in the experiment with SF-539 CNS, in the experiment on UACC-257 melanoma and in the experiment with M14 melanoma were -100% (active), -85.9% (active) and -83.3% (active), respectively.

Turning to `Nc1nc(Nc2ccc(Cl)cc2)nn1Cc1cccc(Br)c1`, the growth in the experiment on DU-145 prostate was 53.3%; in the experiment on K-562 leukemia, 20.5%; with MALME-3M melanoma, 50.6%; with MDA-MB-231 breast, 42.6%; in the experiment on SF-268 CNS it was 40.7%; in the experiment with SF-295 CNS it was 44.7%. Also, the figures for the growth with SF-539 CNS, in the experiment on UACC-257 melanoma and in the experiment with M14 melanoma were 37.8%, 58.2% and 35.8%, respectively.

In the case of `CN1CCN(c2ccc(Nc3nc(NCCCNC(=O)c4ccc(Cl)cc4)c4sccc4n3)cc2)CC1`, the growth was 84.2% in the experiment on DU-145 prostate; 72.6% with MALME-3M melanoma; 61.1% with MDA-MB-231 breast; 37.6% in the experiment on RXF 393 renal; 77% with SF-268 CNS; 98% in the experiment on SF-295 CNS. Also, the growth with SF-539 CNS is 18.7%; with UACC-257 melanoma, 71.9%; in the experiment with M14 melanoma, 68.6%.

Take `Cc1cccc2cc(-c3cc(-c4ccccc4)nc(=S)[nH]3)c(Cl)nc12`: the growth was 104% in the experiment with DU-145 prostate; 38% in the experiment on K-562 leukemia; 61% in the experiment on MALME-3M melanoma; 78.9% in the experiment on RXF 393 renal; 112% in the experiment with SF-268 CNS; 64.7% with SF-295 CNS. Moreover, the growth in the experiment on SF-539 CNS is 82.1%; in the experiment with UACC-257 melanoma it was 77.8%; in the experiment with M14 melanoma it was 33.3%.

As for `Cc1ccc(S(=O)(=O)c2nc(-c3ccccc3)oc2S(=O)(=O)CC(=O)N2CCCC2)cc1`, the growth was -98.5% (active) with DU-145 prostate; -94.9% (active) with MALME-3M melanoma; -94.8% (active) in the experiment on MDA-MB-231 breast; -93.8% (active) with RXF 393 renal; -0.601% (active) in the experiment with SF-268 CNS; 70.3% with SF-295 CNS. Moreover, the figures for the growth with SF-539 CNS, in the experiment on UACC-257 melanoma and in the experiment on M14 melanoma were -100% (active), -92.2% (active) and -48.3% (active), respectively.

As for `COc1ccc2nc(Cl)c(-c3cc(-c4ccccc4)nc(=O)[nH]3)cc2c1`, the growth in the experiment with DU-145 prostate was 26.1%; in the experiment with K-562 leukemia, 4.96% (active); in the experiment on MALME-3M melanoma, 83.3%; with RXF 393 renal, 58.5%; in the experiment with SF-268 CNS, 60.2%; in the experiment with SF-295 CNS, 64.4%. The growth is 11.3% in the experiment on SF-539 CNS, 105% in the experiment with UACC-257 melanoma and 81.9% in the experiment on M14 melanoma.

As for `CN1CCc2c(sc3ncnc(N/N=C/c4cn(-c5ccccc5)nc4-c4ccc(Br)cc4)c23)C1`, the growth in the experiment on DU-145 prostate was 56.2%; with K-562 leukemia, 18.5%; with MALME-3M melanoma it was 29.5%; in the experiment on RXF 393 renal, 83.6%; in the experiment on SF-268 CNS it was 67.2%; with SF-295 CNS it was 72.9%. Moreover, the growth was 15.7% in the experiment on SF-539 CNS, 29.9% in the experiment with UACC-257 melanoma and 19.4% in the experiment with M14 melanoma.

Source of the values: PubChem BioAssay (NCI).
